The source of these data is PubChem BioAssay (NCI).

Molecules are shown by their SMILES. About 83,000 compounds went through this panel and 20% of them were active in at least one assay; those are over-represented in the sample as a whole.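 48-hour exposure, single concentration, 96-well plates; percent growth endpoint where 0 means no net growth. Active: below 10.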 Unmarked numbers belong to inactive results. Calls of active or inactive are those of the source.

Common to all, as to experiment: NCI-60 one-dose screen, 48 h (100 = growth as untreated, 0 = no growth, -100 = all killed)
The test system of test [1] is NCI-H23 lung. The note with it: 10 µM unless noted.
Test [2] has as its system NCI-H226 lung. The note with it: 10 µM unless noted.
Test [3] relates to NCI-H322M lung. Conditions: 10 µM unless noted.
In test [4] the test system is NCI-H460 lung. The note with it: 10 µM unless noted.
In test [5] the test system is HOP-92 NSCLC. Conditions: 10 µM.
Test [6] relates to NCI-H522 lung. The note with it: 10 µM.
For test [7], the system named is A549/ATCC NSCLC. Conditions: 10 µM unless noted.
Test [8] concerns 786-0 renal. Conditions: 10 µM unless noted.
The subject of test [9] is COLO 205 colon. The note with it: 10 µM unless noted.
Test [10] relates to DU-145 prostate. Conditions: 10 µM unless noted.
For test [11], the system named is K-562 leukemia. Conditions: 10 µM unless noted.
The subject of test [12] is MALME-3M melanoma. Conditions: 10 µM unless noted.
Test [13] has as its system MDA-MB-231 breast. The note with it: 10 µM unless noted.
For test [14], the system named is RXF 393 renal. The note with it: 10 µM unless noted.
In test [15] the test system is SF-268 CNS. The note with it: 10 µM unless noted.
The subject of test [16] is SF-295 CNS. The note with it: 10 µM unless noted.
Test [17] has as its system SF-539 CNS. The note with it: 10 µM unless noted.
Test [18] relates to UACC-257 melanoma. The note with it: 10 µM unless noted.
Test [19] deals with M14 melanoma. Conditions: 10 µM unless noted.

`CC1(C)C(O)NC(Cl)=C(C#N)C1(C#N)C#N` (configuration not stated): the growth was 92.2% in test [1]; 135% in [2]; 130% in test [3]; 113% in test [4]; 141% in test [5]; 91.5% in test [6]. The growth was 103% in test [7]; 95.6% in test [8]; 118% in test [9]; 110% in [10]; 94.4% in test [11]; 136% in test [12]. Besides, the growth in [13] was 111%; in test [14], 7.52% (active); in test [15], 123%; in test [16], 174%; in test [17] it was 95.9%; in [18], 109%. Moreover, in [19], the growth is 110%.
For `Nc1ccc(S(=O)(=O)c2ccc(NO)cc2)cc1`, the growth was 100% in test [1]; 118% in [2]; 116% in [3]; 111% in test [4]; 108% in test [5]; 79.4% in test [6]. The growth in [7] was 105%; in test [8], 99.1%; in test [9], 111%; in [10], 89.4%; in [11], 91.8%; in test [12], 144%. Also, the growth in [13] is 98.3%; in test [14] it was 53.7%; in test [15], 109%; in test [16] it was 106%; in test [17], 76.8%; in [18] it was 106%. Moreover, the growth in [19] is 117%.
As for `CCOC(=O)CCCCCCCCC(=O)OCC`, the growth was 96.3% in test [1]; 103% in [2]; 97.6% in test [3]; 108% in test [4]; 98.6% in test [5]; 105% in [6]. For the same molecule, the growth was 107% in test [7]; 106% in [8]; 108% in test [9]; 108% in test [10]; 101% in test [11]; 94.4% in test [12]. Moreover, the growth is 111% in [13]; 112% in [14]; 97.3% in test [15]; 103% in test [16]; 112% in [17]; 101% in test [18]. Further, the growth in test [19] was 114%.
As for `NNC(=O)CNc1ccc2ccccc2c1`, the growth in [1] was 101%; in [2] it was 109%; in [3] it was 115%; in [4] it was 113%; in test [5], 70.4%; in test [6], 98.5%. The growth in test [7] was 115%; in [8], 105%; in test [9], 109%; in [10], 95.8%; in test [11] it was 86.8%; in test [12] it was 98.9%. The growth was 104% in test [13]; -7.3% (active) in [14]; 120% in test [15]; 118% in [16]; 95.4% in test [17]; 105% in test [18]. The growth in test [19] was -100% (active).
Turning to `Cc1c(Cc2ccccc2)c(=O)oc2c(C)c(OCC(=O)n3nc(C#N)cc3N)ccc12`, the growth in [1] is 96.5%; in test [2], 96.2%; in test [3] it was 93.6%; in test [4] it was 106%; in test [5], 89.1%; in test [6], 79.4%. Besides, the growth is 106% in test [7]; 97% in test [8]; 107% in test [9]; 104% in test [10]; 102% in test [11]; 99.5% in test [12]. The growth in test [13] is 103%; in test [14], 119%; in [15], 97.1%; in test [16], 94.7%; in test [17], 99.3%; in test [18] it was 105%. In test [19], the growth was 96.3%.
`COc1cc2c(cc1OC)C(Cc1cc(OC)c(OC)cc1[N+](=O)[O-])=NCC2`: the growth in test [1] is 67.5%; in test [2], 88.7%; in [3] it was 94.9%; in [4] it was 64.8%; in test [5], 48.5%; in test [6] it was 82.6%. The growth in [7] was 90%; in test [8] it was 87.6%; in test [9], 94.9%; in test [10] it was 101%; in test [11] it was 69%; in [12] it was 101%. Besides, the growth in test [13] was 82.6%; in test [14], 90.8%; in test [15], 90%; in [16], 42.9%; in test [17], 80.6%; in test [18], 102%. The growth in test [19] was 60.1%.
Consider `Cc1nc(NC(=O)NC2CCCCC2)sc1C(=O)NN`, for which the growth in test [1] was 101%; in [2], 103%; in test [3], 101%; in [4], 112%; in [5], -17.1% (active); in test [6], 0.452% (active). The growth in test [7] is 102%; in test [8] it was 113%; in test [9], 119%; in test [10], 109%; in [11], 154%; in [12] it was -7.04% (active). Moreover, the growth in test [13] was 97.9%; in test [14], 112%; in [15], 101%; in test [16], 103%; in test [17], 113%; in test [18] it was 101%. For the same molecule, the growth in test [19] was 94.9%.
As for `O=C(CN1C(=O)NC(c2ccccc2)(c2ccccc2)C1=O)c1ccc(N2CCCC2)cc1`, the growth in test [1] is 72.2%; in [2], 90.7%; in [3], 97.4%; in [4], 103%; in test [5], 73.8%; in [6] it was 64.5%. For the same molecule, the growth in [7] was 77.2%; in test [8], 99.6%; in test [9] it was 103%; in test [10], 107%; in test [11], 29.5%; in test [12], 72.1%. Moreover, the growth in test [13] was 113%; in [14] it was 81%; in test [15], 97.8%; in test [16], 72.1%; in test [17] it was 100%; in test [18], 85.8%. Also, the growth in [19] was 52.9%.
